Data on 10 compounds can be found in PubChem BioAssay (NCATS).

Experiment [1] in a line: qHTS of pediatric cancer cell lines to identify multiple opportunities for drug repurposing: Primary screen for A673 cells (AID 1347092). Also: nearly all actives have a fitted effect of over 45% in size. The procedure, abridged: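 A673 cells (500-1,000 cells/well) were treated 48 hours at 37 degrees C with compounds at 11-point (0.78 nM to 46 µM) or 8-point (0.59 nM to 46 µM) dilutions. Viability read by CellTiter-Glo luminescence; concentration-response curves fitted.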

Experiment [2] in a line: qHTS of pediatric cancer cell lines to identify multiple opportunities for drug repurposing: Primary screen for SK-N-MC cells (AID 1347093). The procedure, abridged:
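Metabolically active cells were quantified by ATP-dependent luminescence (CellTiter-Glo, 15 min at room temperature) following 48 h treatment. Cells had been plated at 500-1,000 per well and settled for 5 h beforehand.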
On the technique in general: In qHTS, concentration-response curves come from the screen itself.

The nature of experiment [3]: qHTS of pediatric cancer cell lines to identify multiple opportunities for drug repurposing: Primary screen for BT-37 cells (AID 1347094). The procedure, abridged:
(§1)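 ATP-based luminescence (CellTiter-Glo) quantifies viability after a 48-hour exposure. Compounds are dosed across 8 or 11 final concentrations; DMSO and 2.3 µM bortezomib serve as controls.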

The nature of experiment [4]: qHTS of pediatric cancer cell lines to identify multiple opportunities for drug repurposing: Primary screen for NB-EBc1 cells (AID 1347095). The procedure, abridged: as §1
Experiment [5] in a line: qHTS of pediatric cancer cell lines to identify multiple opportunities for drug repurposing: Primary screen for U-2 OS cells (AID 1347096). Also: nearly all actives have a fitted effect of over 50% in size. The procedure, abridged: (§2)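 Cells (500-1,000/well) rested 5 h, then received compounds for 48 h; metabolically active cells were measured by CellTiter-Glo luminescence. Final concentrations spanned up to 46 µM (MIPE, 11-point) or 0.59 nM-46 µM (NPC, 8-point) in primary screens, 11-point in follow-ups.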

The nature of experiment [6]: qHTS of pediatric cancer cell lines to identify multiple opportunities for drug repurposing: Primary screen for Saos-2 cells (AID 1347097). Also: nearly all actives have a fitted effect of over 40% in size. The procedure, abridged: as §1
Experiment [7] in a line: qHTS of pediatric cancer cell lines to identify multiple opportunities for drug repurposing: Primary screen for SK-N-SH cells (AID 1347098). Also: nearly all actives have a fitted effect of over 65% in size. The procedure, abridged:
as §2

Experiment [8] in a line: qHTS of pediatric cancer cell lines to identify multiple opportunities for drug repurposing: Primary screen for NB1643 cells (AID 1347099). Also: nearly all actives have a fitted effect of over 50% in size. The procedure, abridged: as §1
Experiment [9] in a line: qHTS of pediatric cancer cell lines to identify multiple opportunities for drug repurposing: Primary screen for LAN-5 cells (AID 1347100). The procedure, abridged:
as §2

Experiment [10] in a line: qHTS of pediatric cancer cell lines to identify multiple opportunities for drug repurposing: Primary screen for BT-12 cells (AID 1347101). Also: nearly all actives have a fitted effect of over 25% in size. The procedure, abridged:
as §2

Experiment [11] in a line: qHTS of pediatric cancer cell lines to identify multiple opportunities for drug repurposing: Primary screen for Rh18 cells (AID 1347102). Also: nearly all actives have a fitted effect of over 65% in size. The procedure, abridged:
as §2

Experiment [12] is described as follows: qHTS of pediatric cancer cell lines to identify multiple opportunities for drug repurposing: Primary screen for OHS-50 cells (AID 1347103). Also: nearly all actives have a fitted effect of over 40% in size. The procedure, abridged: as §2
Experiment [13] is described as follows: qHTS of pediatric cancer cell lines to identify multiple opportunities for drug repurposing: Primary screen for RD cells (AID 1347104). Also: nearly all actives have a fitted effect of over 55% in size. The procedure, abridged: as §1
The nature of experiment [14]: qHTS of pediatric cancer cell lines to identify multiple opportunities for drug repurposing: Primary screen for MG 63 (6-TG R) cells (AID 1347105). Also: nearly all actives have a fitted effect of over 50% in size. The procedure, abridged:
as §1

The nature of experiment [15]: qHTS of pediatric cancer cell lines to identify multiple opportunities for drug repurposing: Primary screen for control Hh wild type fibroblast cells (AID 1347106). Also: nearly all actives have a fitted effect of over 55% in size. The procedure, abridged:
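Cells (500-1,000/well) in growth media were settled 5 h at 37 degrees C, then given compounds for 48 h. Viability was read as CellTiter-Glo luminescence. Primary runs used MIPE at 11 points (0.78 nM-46 µM) and NPC at 8 points (0.59 nM-46 µM); follow-ups used 11 points.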

Experiment [16] can be described thus: qHTS of pediatric cancer cell lines to identify multiple opportunities for drug repurposing: Primary screen for Rh30 cells (AID 1347107). Also: nearly all actives have a fitted effect of over 75% in size. The procedure, abridged:
as §2

The nature of experiment [17]: qHTS of pediatric cancer cell lines to identify multiple opportunities for drug repurposing: Confirmatory screen for A673 cells (AID 1347110).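 Also: cells exposed to compound for 48 h before the viability read; nearly all actives have a fitted effect of over 65% in size.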 The procedure, abridged:
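A673 cells at 500-1,000 cells/well were dosed 5 h after plating, in dilution series up to 46 uM final; primary runs used 8 or 11 points and confirmatory runs used 11 points. Viability was read by CellTiter-Glo luminescence after 48 h, against DMSO and 2.3 uM bortezomib controls.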

Experiment [18] in a line: qHTS of pediatric cancer cell lines to identify multiple opportunities for drug repurposing: Primary screen for Rh41 cells (AID 1347108). Also: nearly all actives have a fitted effect of over 70% in size. The procedure, abridged:
as §1

Experiment [19] can be described thus: qHTS of pediatric cancer cell lines to identify multiple opportunities for drug repurposing: Confirmatory screen for NB1643 cells (AID 1347109). Also: nearly all actives have a fitted effect of over 45% in size. The procedure, abridged:
as §2

A short description of experiment [20]: qHTS of pediatric cancer cell lines to identify multiple opportunities for drug repurposing: Confirmatory screen for SK-N-MC cells (AID 1347111).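 Also: cells exposed to compound for 48 h before the readout; nearly all actives have a fitted effect of over 70% in size.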 The procedure, abridged: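 Seed 500-1,000 cells/well; rest 5 h at 37 degrees C. Pin-transfer compounds, 11-point titration. Incubate 48 h. Add CellTiter-Glo, 15 min RT, read luminescence.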

Records with an inconclusive call do not appear. Calls of active or inactive are those of the source. Calls follow the shape of the dose curve; as a rule, active = well fitted curve in the direction sought with a large enough effect; inconclusive = small, poorly fitted or top-dose-only effect, or another doubt; inactive = no such curve, though single readings can be large; an effect the other way counts as inactive or inconclusive.
Potency is read from the fitted curve at half-maximal effect.

Consider `O=C(C=Cc1ccc(CN(CCO)CCc2c[nH]c3ccccc23)cc1)NO`, for which the Potency in experiment [1] is 235 nM (active); in [2], 105 nM (active); in [3], 385 nM (active); in experiment [4] it was 148 nM (active); in experiment [5], 469 nM (active); in experiment [6] it was 372 nM (active). Moreover, the Potency in experiment [7] is 541 nM (active); in [8], 166 nM (active); in experiment [9], 93.5 nM (active); in experiment [10] it was 611 nM (active); in experiment [11], 105 nM (active); in experiment [12] it was 243 nM (active). Besides, the Potency in experiment [13] is 372 nM (active); in experiment [14], 590 nM (active); in experiment [15], 2350 nM (active); in [16] it was 1180 nM (active); in experiment [17], 369 nM (active).

Turning to `Cc1onc(-c2ccccc2)c1C(=O)N[C@@H]1C(=O)N2[C@@H](C(=O)O)C(C)(C)S[C@@H]12`, the Potency entry in experiment [1], in experiment [2], in [3], in experiment [4], in experiment [5] and in experiment [6] was “inactive” each time. The Potency entry in experiment [7], in experiment [8], in [9], in [10], in experiment [11] and in [12] was “inactive” in each case. For the same compound, the Potency result in experiment [15] and in experiment [16] was “inactive” each time.

Regarding `O=C(c1ccc(F)cc1)N1CCC[C@H](c2nc(-c3ccc(F)cc3)no2)C1`, the Potency entry in experiment [1], in experiment [2], in experiment [3], in experiment [4], in experiment [5] and in experiment [6] was “inactive” throughout. The Potency entry in [8], in [9], in experiment [10], in experiment [12], in experiment [13] and in experiment [14] was “inactive” throughout. Also, the Potency result in [15] and in [16] was “inactive” in each case. In [7], the Potency was 13600 nM (active).

For `OCc1ccccc1O[C@@H]1O[C@H](CO)[C@H](O)[C@H](O)[C@H]1O`, the Potency entry in experiment [1], in experiment [2], in experiment [3], in [4], in experiment [5] and in [6] was “inactive” throughout. For the same compound, the Potency entry in experiment [7], in [8], in [9], in [10], in experiment [11] and in experiment [12] was “inactive” each time. For the same compound, the Potency entry in experiment [13], in experiment [14], in experiment [15], in [16] and in experiment [18] was “inactive” in each case.

For `O=C(C=CC#Cc1cccc(NS(=O)(=O)c2ccccc2)c1)NO`, the Potency in experiment [1] is 1480 nM (active); in [2], 590 nM (active); in experiment [3], 4850 nM (active); in experiment [4] it was 833 nM (active); in experiment [5], 2960 nM (active); in experiment [6] it was 2350 nM (active). The Potency in experiment [7] is 3410 nM (active); in experiment [8], 1180 nM (active); in [9], 1180 nM (active); in [10], 7690 nM (active); in experiment [11], 1660 nM (active); in [12] it was 5440 nM (active). The Potency is 5260 nM (active) in [13]; 11800 nM (active) in experiment [16]; 2960 nM (active) in [18]; 2330 nM (active) in experiment [19]; 1650 nM (active) in [17]; 414 nM (active) in experiment [20]. Moreover, the Potency entry in experiment [15] was “inactive”.

In the case of `Nc1ccn(C[C@@H](CO)OCP(=O)(O)O)c(=O)n1`, the Potency entry in [1], in experiment [2], in experiment [3], in experiment [4], in experiment [5] and in experiment [6] was “inactive” throughout. Moreover, the Potency entry in experiment [7], in experiment [8], in experiment [9], in experiment [10], in experiment [11] and in experiment [12] was “inactive” each time. Moreover, the Potency result in experiment [13], in experiment [15] and in experiment [18] was “inactive” in each case.

On to `CCCCCCCCCCCCCCCC(=O)OC[C@@H](NC(=O)C(Cl)Cl)[C@H](O)c1ccc([N+](=O)[O-])cc1`, for which the Potency result in [1], in [2], in experiment [3], in experiment [4], in [5] and in [6] was “inactive” throughout. Further, the Potency result in experiment [7], in experiment [8], in experiment [9], in [10], in experiment [11] and in experiment [12] was “inactive” in each case. Also, the Potency result in [13], in [14], in experiment [15], in experiment [16] and in experiment [18] was “inactive” in each case.

Take `CC(C)C[C@H](NC(=O)CNC(=O)c1cc(Cl)ccc1Cl)B1OC(=O)CC(CC(=O)O)(C(=O)O)O1` (some centres not stated): the Potency is 11.8 nM (active) in experiment [1]; 83.3 nM (active) in experiment [2]; 344 nM (active) in experiment [3]; 469 nM (active) in [4]; 743 nM (active) in experiment [5]; 372 nM (active) in experiment [6]. For the same compound, the Potency was 215 nM (active) in experiment [7]; 372 nM (active) in [8]; 118 nM (active) in experiment [9]; 217 nM (active) in [10]; 193 nM (active) in experiment [12]; 332 nM (active) in experiment [13]. In addition, the Potency in [14] was 148 nM (active); in experiment [15], 1050 nM (active); in [16] it was 1480 nM (active); in [18] it was 296 nM (active); in experiment [19], 261 nM (active); in experiment [17], 293 nM (active). The Potency in [20] was 131 nM (active).

`CN(C)c1ccc(C(=O)NCCCCCCC(=O)NO)cc1`: the Potency in experiment [1] is 1180 nM (active); in experiment [2], 332 nM (active); in experiment [3] it was 153 nM (active); in experiment [4], 469 nM (active); in experiment [5], 1180 nM (active); in [6], 118 nM (active). The Potency in [7] is 2410 nM (active); in experiment [8], 296 nM (active); in experiment [9], 132 nM (active); in experiment [10], 1530 nM (active); in [11], 93.5 nM (active); in [12], 344 nM (active). Also, the Potency in experiment [13] is 2090 nM (active); in experiment [14], 2350 nM (active); in experiment [15], 3720 nM (active); in experiment [16] it was 2350 nM (active); in experiment [18], 935 nM (active); in experiment [19] it was 1170 nM (active). Besides, the Potency in experiment [17] is 1850 nM (active); in experiment [20], 1040 nM (active).

For the compound `CCS(=O)(=O)Nc1ccc2[nH]c(O)c(C(=Nc3ccc(CN4CCCCC4)cc3)c3ccccc3)c2c1`, the Potency in [1] was 590 nM (active); in [2], 118 nM (active); in experiment [3] it was 27300 nM (active); in experiment [4] it was 187 nM (active); in experiment [5], 5900 nM (active); in experiment [6] it was 662 nM (active). Also, the Potency in [7] is 1210 nM (active); in experiment [8] it was 118 nM (active); in [9] it was 37.2 nM (active); in experiment [10] it was 21700 nM (active); in [11] it was 4180 nM (active); in experiment [12], 1530 nM (active). Moreover, the Potency in [13] was 469 nM (active); in [14] it was 5900 nM (active); in [18], 743 nM (active); in experiment [19] it was 65.7 nM (active); in experiment [17], 928 nM (active); in experiment [20], 73.7 nM (active). The Potency result in experiment [15] is “inactive”.
